Drawing on PubChem BioAssay (Tox21), this text covers Potency and outcome for 7 molecules.

Several values for one entry are separate records, joined by “and”; a condition that tells them apart may be missing. Equal entries are not always repeated. Inconclusive results are not listed. Some compounds were tested as several samples or in several runs, with calls that do not always agree. Activity calls are given as the source filed them. Unless noted, calls come from the whole dose curve; as a rule, active = well fitted curve in the direction sought with a large enough effect in the repeat runs; inconclusive = weak or mixed curves; inactive = no such curve, though single readings can be large; an effect the other way counts as inactive or inconclusive.

Test [1] can be described thus: qHTS assay to identify small molecule antagonists of the androgen receptor (AR) signaling pathway using the MDA cell line in the presence of 0.5 nM R1881 - cell viability counter screen (AID 1259242). Note: nearly all actives have a fitted effect of over 45% in size. In short, it runs like this: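 MDA-kb2 cells (human breast carcinoma, stably carrying MMTV-luciferase reporter) were exposed to compounds with 0.5 nM R1881 (final) for 16 hr at 37C, 0% CO2; viability then read as live-cell protease fluorescence (CellTiter-Fluor, 30 min) in the same wells.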

Test [2] addresses Androgen receptor (Homo sapiens) (UniProt P10275). As to the kind of experiment: qHTS assay to identify small molecule antagonists of the androgen receptor (AR) signaling pathway using the MDA cell line in the presence of 0.5 nM R1881 (AID 1259243). Note: nearly all actives have a fitted effect of over 50% in size. Note: potency is the fitted concentration of half-maximal effect. In short, it runs like this: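 MDA-kb2 human breast carcinoma cells carrying an MMTV-luciferase reporter (AR- and GR-responsive) were plated, rested 5 hr at 37C, dosed with compounds, then stimulated with 0.5 nM R1881 (final) for 16 hr; luminescence was read after ONE-Glo.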

In test [3] the target is Estrogen receptor (Homo sapiens) (UniProt P03372). As to the kind of experiment: qHTS assay to identify small molecule antagonists of the estrogen receptor alpha (ER-alpha) signaling pathway using the BG1 cell line in the presence of 0.1 nM 17-beta-estradiol (AID 1259244). Note: nearly all actives have a fitted effect of over 50% in size. Note: potency is the fitted concentration of half-maximal effect. In short, it runs like this: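 VM7Luc4E2 cells (endogenous full-length ER-alpha, stable 4xERE-luciferase) were grown 5 days in phenol red-free medium with charcoal-stripped FBS, then exposed 22 h at 37C to compounds plus 0.1 nM (final) 17beta-estradiol; ONE-Glo luminescence read-out.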

Test [4] can be described thus: qHTS assay to identify small molecule phospholipidosis (PLD) inducers (AID 1259344; active = well fitted curve in the direction sought with a large enough effect; an effect the other way counts as inactive or inconclusive). In short, it runs like this:
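Phospholipidosis is scored by imaging LipidTOX-stained pits in HepG2 cells exposed to compound for 24 h at 37 C; pit counts and integrated intensities per well and per cell serve as outputs.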

Test [5] in a line: qHTS assay to identify small molecule HDAC inhibitors - cell viability counter screen (AID 1259365). Note: series mostly up to about 92 µM; nearly all actives have a fitted effect of over 50% in size. A digest of the protocol: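 CellTiter-Glo luminescence (30 min, room temperature) reported viability after a 2 h compound exposure at 37 C. Cells: wild-type HCT-116, 1,500 per well, seeded the night before.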
Test [6] is described as follows: qHTS assay to identify small molecule agonists of the sonic hedgehog signaling (Shh) pathway - cell viability counter screen (AID 1259366). Note: nearly all actives have a fitted effect of over 50% in size. Note: potency is the fitted concentration of half-maximal effect. A digest of the protocol:
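Cytotoxicity counter screen: CellTiter-Fluor reagent added after 23 h compound exposure, then 1 h at 37C and fluorescence read. Cells were 3T3 Gli1-Luc, seeded 2,000 per well and dosed 4 h post-plating.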

The nature of test [7]: qHTS assay to identify small molecule antagonists of the sonic hedgehog signaling (Shh) pathway - cell viability counter screen (AID 1259367). Note: nearly all actives have a fitted effect of over 55% in size. Note: potency is the fitted concentration of half-maximal effect. In short, it runs like this:
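Cells: 3T3 Gli1-Luc, 2,000/well, 4 hr pre-incubation. Compounds in DMSO, then conditioned medium. Incubation 24 hr, 37C, 5% CO2. CellTiter-Fluor at 23 hr, 1 hr, fluorescence.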

The nature of test [8]: qHTS assay to identify small molecule agonists of the sonic hedgehog signaling (Shh) pathway (AID 1259368; calls by dose curve; note: series mostly up to about 92 µM; nearly all actives have a fitted effect of over 15% in size). In short, it runs like this:
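NIH/3T3-derived 3T3Gli1-Luc cells carrying a stably integrated Gli1 response element–firefly luciferase reporter were plated, left 4 hr at 37 C, then given compounds in DMSO for 24 hr. Luminescence was read 30 min after adding luciferase reagent.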

Test [9] can be described thus: qHTS assay to identify small molecule antagonists of the sonic hedgehog signaling (Shh) pathway (AID 1259369; calls by dose curve; note: nearly all actives have a fitted effect of over 45% in size; note: potency is the fitted concentration of half-maximal effect). In short, it runs like this: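 NIH/3T3-derived 3T3Gli1-Luc cells with stably integrated Gli1-Luc reporter were preincubated 4hr at 37 C, then given compounds in DMSO plus Shh conditioned medium and incubated 24hr. Firefly luciferase luminescence read after 30min reagent at room temperature.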

Test [10] concerns the target Estrogen receptor beta (Homo sapiens) (UniProt Q92731). The experiment in a line: qHTS assay to identify small molecule agonists of the estrogen receptor beta (ER-beta) signaling pathway (AID 1259377; active = well fitted activation curve with a large enough effect in the signal ratio in the repeat runs, not every such curve was filed as active; the % refers to the signal ratio). A digest of the protocol:
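Ratiometric beta-lactamase FRET read-out came after 2 h substrate loading at room temperature. It followed 16 h compound treatment at 37C of GripTite HEK293T cells carrying a UAS-bla reporter, plated in 2% charcoal-stripped FBS medium.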

The target is the same in test [11]. As to the kind of experiment: qHTS assay to identify small molecule antagonists of the estrogen receptor beta (ER-beta) signaling pathway (AID 1259378; active = well fitted inhibition curve with a large enough effect in the signal ratio in the repeat runs, not every such curve was filed as active; the % refers to the signal ratio; note: potency is the fitted concentration of half-maximal effect). In short, it runs like this: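 Antagonist mode: compounds added to beta-lactamase reporter HEK293T ER-beta-UAS cells stimulated with E2 (1nM final), 16 hr at 37C. LiveBLAzer B/G FRET substrate, 2 hours room temperature, fluorescence read-out.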

The nature of test [12]: qHTS assay to identify small molecule agonists of the estrogen receptor beta (ER-beta) signaling pathway - cell viability counter screen (AID 1259380). Note: nearly all actives have a fitted effect of over 30% in size. In short, it runs like this: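 ER-beta-UAS-bla HEK293T cells in medium with 2% charcoal-stripped FBS were preincubated 6 hr at 37C, dosed with compound in DMSO for 16 hr, then after the bla read, CellTiter-Glo was added for 30 min at room temperature; luminescence recorded.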

The target of test [13] is Androgen receptor (Homo sapiens) (UniProt P10275). As to the kind of experiment: qHTS assay to identify small molecule agonists of the androgen receptor (AR) signaling pathway in the presence of an antagonist (AID 1259381; calls by dose curve; note: nearly all actives have a fitted effect of over 15% in size; note: potency is the fitted concentration of half-maximal effect). In short, it runs like this:
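MDA-kb2 human breast carcinoma cells carrying an MMTV-luciferase reporter (AR- and GR-responsive) were treated with compounds at 15 concentrations plus 3.0uM final nilutamide for 16hr at 37C without CO2; luminescence was read after ONE-Glo addition.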

Test [14] can be described thus: qHTS assay to identify small molecule antagonists of the estrogen receptor beta (ER-beta) signaling pathway - cell viability counter screen (AID 1259382).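 Note: HEK293T cells carrying ER-beta-UAS-bla reporter stimulated with estradiol; series mostly up to about 92 µM; nearly all actives have a fitted effect of over 55% in size.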 In short, it runs like this:
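ER-beta-UAS-bla HEK293T cells (2,000/well, 2% charcoal-stripped FBS) were pre-incubated 6 hr at 37C, then given compound plus 1nM final 17-beta-estradiol for 16 hr. Viability was read in the same wells by CellTiter-Glo luminescence after 30 min at room temperature.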

In test [15] the target is Estrogen receptor (Homo sapiens) (UniProt P03372). The experiment in a line: qHTS assay to identify small molecule agonists of the estrogen receptor alpha (ER-alpha) signaling pathway in the presence of an antagonist (AID 1259383; calls by dose curve; note: top concentration of the series differs between compounds; nearly all actives have a fitted effect of over 15% in size). A digest of the protocol: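 VM7Luc4E2 cells (endogenous full-length ER-alpha, 4×ERE-luciferase) were precultured 5 days in phenol red-free medium with 10% charcoal-stripped FBS, given 10.0nM ICI-182,780 (final), then treated with compounds at 15 concentrations for 22hr at 37C; luminescence read with ONE-Glo.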

For test [16], the target named is Thyrotropin receptor (Homo sapiens) (UniProt P16473). The experiment in a line: qHTS assay to identify small molecule antagonists of the thyroid stimulating hormone receptor (TSHR) signaling pathway (AID 1259385; calls by dose curve; note: nearly all actives have a fitted effect of over 20% in size). In short, it runs like this: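 Antagonist mode: compound-treated TSHR-expressing HEK293 cells were stimulated with 1.5 ng/mL TSH (final) in presence of Ro20-1724 for 30 min at RT. HTRF cAMP detection after 1 h; each compound tested at 15 concentrations, triplicate.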

Test [17] in a line: qHTS assay to identify small molecule HDAC inhibitors (AID 1259364). Note: top concentration of the series differs between compounds; nearly all actives have a fitted effect of over 45% in size. In short, it runs like this: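 Wild-type HCT-116 cells were plated overnight, exposed to compounds for 2 h at 37 °C, then given HDAC-Glo class I/II luminogenic reagent for 30 min at room temperature before luminescence was read.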
Test [18] is described as follows: qHTS assay to identify small molecule agonists of the androgen receptor (AR) signaling pathway in the presence of an antagonist - cell viability counter screen (AID 1259379). Note: series mostly up to about 92 µM; nearly all actives have a fitted effect of over 25% in size. In short, it runs like this: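 MDA-kb2 human breast carcinoma cells (stable MMTV-luciferase, AR/GR responsive) were seeded 3,000 cells/well, pre-incubated 5 hr at 37C without CO2, then given 3.0uM nilutamide and compounds at 15 concentrations for 16 hr. Viability was read by CellTiter-Fluor fluorescence.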

Test [19] is described as follows: qHTS assay to identify small molecule agonists of the estrogen receptor alpha (ER-alpha) signaling pathway in the presence of an antagonist - cell viability counter screen (AID 1259386). Note: series mostly up to about 92 µM; nearly all actives have a fitted effect of over 30% in size. In short, it runs like this: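 VM7Luc4E2 cells (endogenous full-length ER-alpha, 4×ERE-luciferase) were held 5 days in phenol red-free medium with 10% charcoal-stripped FBS, plated, then given 10.0nM ICI-182,780 and compounds at 15 concentrations for 22hr at 37C; viability read by CellTiter-Fluor fluorescence.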

Test [20] in a line: qHTS assay to identify small molecule agonists or antagonists of the thyroid stimulating hormone receptor (TSHR) signaling pathway - wild type cell line counter screen (AID 1259384; calls by dose curve). A digest of the protocol: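 Counter screen in untransfected Hek293: compounds (15-point titration, triplicate) plus phosphodiesterase inhibitor Ro20-1724 added after 18 h plating; 30 min RT. Intracellular cAMP via competitive d2/cryptate immunoassay, 1 h incubation.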

Chain of Thyrotropin receptor (Homo sapiens) (P16473 whole entry, looked up): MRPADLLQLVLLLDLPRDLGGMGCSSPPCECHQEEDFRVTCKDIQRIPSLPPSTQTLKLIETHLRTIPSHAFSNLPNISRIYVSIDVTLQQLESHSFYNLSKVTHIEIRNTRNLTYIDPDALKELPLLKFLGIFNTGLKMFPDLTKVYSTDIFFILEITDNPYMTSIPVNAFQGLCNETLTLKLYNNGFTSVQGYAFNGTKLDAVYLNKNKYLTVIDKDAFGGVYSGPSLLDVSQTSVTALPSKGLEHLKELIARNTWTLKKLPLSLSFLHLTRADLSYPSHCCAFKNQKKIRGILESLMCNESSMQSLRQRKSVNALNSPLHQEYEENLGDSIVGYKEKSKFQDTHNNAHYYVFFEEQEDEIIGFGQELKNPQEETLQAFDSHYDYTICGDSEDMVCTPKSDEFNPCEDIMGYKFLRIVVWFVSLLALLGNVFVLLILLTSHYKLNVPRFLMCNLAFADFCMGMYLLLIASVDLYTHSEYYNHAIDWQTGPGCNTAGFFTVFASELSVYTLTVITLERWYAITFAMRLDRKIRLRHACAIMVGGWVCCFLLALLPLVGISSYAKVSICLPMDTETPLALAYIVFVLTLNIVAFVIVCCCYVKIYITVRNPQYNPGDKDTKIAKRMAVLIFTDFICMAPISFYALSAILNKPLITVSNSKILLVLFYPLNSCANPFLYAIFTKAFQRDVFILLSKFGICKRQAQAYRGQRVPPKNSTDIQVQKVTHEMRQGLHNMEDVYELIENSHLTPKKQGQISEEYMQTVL
Chain of Estrogen receptor beta (Homo sapiens) (Q92731 whole entry, looked up): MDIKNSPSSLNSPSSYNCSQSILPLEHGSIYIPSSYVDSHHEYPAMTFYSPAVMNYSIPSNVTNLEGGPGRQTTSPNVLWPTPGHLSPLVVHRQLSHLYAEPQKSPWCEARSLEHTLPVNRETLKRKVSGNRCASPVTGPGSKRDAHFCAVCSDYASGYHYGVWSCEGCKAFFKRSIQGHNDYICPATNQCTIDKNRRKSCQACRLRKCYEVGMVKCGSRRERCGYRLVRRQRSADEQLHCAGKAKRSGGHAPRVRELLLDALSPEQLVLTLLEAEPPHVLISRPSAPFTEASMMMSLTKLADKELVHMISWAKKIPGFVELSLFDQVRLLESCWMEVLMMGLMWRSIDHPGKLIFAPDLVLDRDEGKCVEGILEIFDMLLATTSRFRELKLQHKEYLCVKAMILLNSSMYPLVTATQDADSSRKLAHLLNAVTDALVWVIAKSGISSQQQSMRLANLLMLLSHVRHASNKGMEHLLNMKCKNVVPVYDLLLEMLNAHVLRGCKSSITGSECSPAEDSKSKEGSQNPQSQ
Chain of Androgen receptor (Homo sapiens) (P10275 whole entry, looked up): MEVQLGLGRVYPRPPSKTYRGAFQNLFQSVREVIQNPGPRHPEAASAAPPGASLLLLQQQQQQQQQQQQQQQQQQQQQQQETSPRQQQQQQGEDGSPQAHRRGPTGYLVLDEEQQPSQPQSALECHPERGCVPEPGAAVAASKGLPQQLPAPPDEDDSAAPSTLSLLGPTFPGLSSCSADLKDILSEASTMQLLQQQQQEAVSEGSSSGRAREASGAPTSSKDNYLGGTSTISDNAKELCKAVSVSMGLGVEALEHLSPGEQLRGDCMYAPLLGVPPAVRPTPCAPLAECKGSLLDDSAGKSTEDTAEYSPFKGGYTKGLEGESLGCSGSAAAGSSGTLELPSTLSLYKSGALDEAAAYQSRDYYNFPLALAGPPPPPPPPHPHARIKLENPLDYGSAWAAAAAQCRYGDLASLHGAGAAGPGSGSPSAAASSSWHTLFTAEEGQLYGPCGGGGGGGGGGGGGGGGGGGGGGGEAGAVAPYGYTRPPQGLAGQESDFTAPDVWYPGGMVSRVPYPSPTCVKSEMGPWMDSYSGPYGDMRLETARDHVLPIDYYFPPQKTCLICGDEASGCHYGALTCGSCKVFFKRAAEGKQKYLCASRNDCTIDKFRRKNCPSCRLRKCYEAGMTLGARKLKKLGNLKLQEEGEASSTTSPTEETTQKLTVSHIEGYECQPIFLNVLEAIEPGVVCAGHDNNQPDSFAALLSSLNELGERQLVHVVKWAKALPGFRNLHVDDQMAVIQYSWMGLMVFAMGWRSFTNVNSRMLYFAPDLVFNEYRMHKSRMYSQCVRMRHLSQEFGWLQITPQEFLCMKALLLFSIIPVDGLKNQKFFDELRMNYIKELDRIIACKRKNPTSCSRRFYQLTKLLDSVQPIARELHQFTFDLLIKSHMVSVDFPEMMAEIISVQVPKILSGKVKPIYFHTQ
Chain of Estrogen receptor (Homo sapiens) (P03372 whole entry, looked up): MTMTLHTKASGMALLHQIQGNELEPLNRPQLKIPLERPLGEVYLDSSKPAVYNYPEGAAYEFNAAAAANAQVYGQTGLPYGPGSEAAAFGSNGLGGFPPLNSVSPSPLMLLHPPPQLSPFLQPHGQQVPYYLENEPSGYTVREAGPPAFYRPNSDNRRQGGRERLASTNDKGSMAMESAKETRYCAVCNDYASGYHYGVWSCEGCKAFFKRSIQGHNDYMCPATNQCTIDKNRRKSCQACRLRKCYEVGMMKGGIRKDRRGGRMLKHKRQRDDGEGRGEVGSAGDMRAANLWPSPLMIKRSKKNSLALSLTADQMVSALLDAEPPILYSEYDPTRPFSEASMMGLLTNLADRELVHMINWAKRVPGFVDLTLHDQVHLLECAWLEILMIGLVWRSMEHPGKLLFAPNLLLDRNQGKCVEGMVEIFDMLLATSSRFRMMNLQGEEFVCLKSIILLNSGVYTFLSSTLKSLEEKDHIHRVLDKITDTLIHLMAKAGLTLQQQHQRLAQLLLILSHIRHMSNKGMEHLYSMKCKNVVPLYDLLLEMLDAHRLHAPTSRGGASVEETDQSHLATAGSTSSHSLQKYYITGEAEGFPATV

For the molecule `CC(=O)Oc1ccc(C(c2ccc(OC(C)=O)cc2)c2ccccn2)cc1`, the Potency result in test [1], in test [4], in test [6], in test [7], in test [8] and in test [9] was “inactive” each time. Further, the Potency result in test [10], in test [12], in test [13], in test [14], in test [15] and in test [16] was “inactive” throughout. The Potency in test [2] was 171 nM (active) and 1.19 µM (active); in test [3] it was 54.2 nM (active) and 944 nM (active); in test [11] it was 2.16 µM (active) and 3.76 µM (active). Besides, the call in [5] was inactive.
For the molecule `OC[C@@H](O)[C@@H](O[C@@H]1O[C@H](CO)[C@H](O)[C@H](O)[C@H]1O)[C@H](O)[C@@H](O)CO`, the Potency result in [1], in test [3], in [4], in test [17], in test [6] and in test [7] was “inactive” each time. The Potency entry in test [8], in test [18], in test [12], in test [14], in [15] and in test [16] was “inactive” throughout. For the same molecule, the Potency result in test [19] is “inactive”. The outcome in test [5] was inactive.
Take `OC[C@H]1O[C@@H]2O[C@H]3[C@H](O)[C@@H](O)[C@@H](O[C@H]4[C@H](O)[C@@H](O)[C@@H](O[C@H]5[C@H](O)[C@@H](O)[C@@H](O[C@H]6[C@H](O)[C@@H](O)[C@@H](O[C@H]7[C@H](O)[C@@H](O)[C@@H](O[C@H]1[C@H](O)[C@H]2O)O[C@@H]7CO)O[C@@H]6CO)O[C@@H]5CO)O[C@@H]4CO)O[C@@H]3CO`: the Potency result in test [1], in test [3], in test [4], in test [17], in [6] and in test [8] was “inactive” throughout. Further, the Potency entry in [10], in test [11], in [18], in test [12], in [14] and in [15] was “inactive” throughout. Moreover, the Potency result in [20], in [16] and in test [19] was “inactive” each time. Besides, the molecule was classed as inactive in test [5]. Further, the Potency entry in [7] was “inactive and 25.7 µM (active)”.
As for `O=Cc1ccccc1C=O`, the Potency result in [1], in test [3], in test [4], in [8], in [10] and in test [18] was “inactive” throughout. For the same molecule, the Potency entry in [12], in test [13], in test [14], in test [15], in [16] and in [19] was “inactive” each time. Further, the Potency was 54.5 µM (active) and inactive in [2]; 61.1 µM (active) and inactive in [6]; 54.5 µM (active) and inactive in test [7]; 54.5 µM (active) and inactive in test [11]. Further, the molecule was classed as inactive in [5].
On to `CC(=O)O[C@]1(C(C)=O)CC[C@H]2[C@@H]3C=C(C)C4=CC(=O)CC[C@]4(C)[C@H]3CC[C@@]21C`, for which the Potency result in test [1], in test [3], in test [4], in [17], in test [6] and in test [7] was “inactive” each time. In addition, the Potency result in [8], in test [18], in test [12], in test [14], in test [15] and in test [20] was “inactive” throughout. Also, the Potency result in test [16] and in [19] was “inactive” throughout. In addition, the outcome in [5] was inactive.
Regarding `C=C1C[C@H]2[C@@H]3C=C(C)C4=CC(=O)CC[C@]4(C)[C@H]3CC[C@]2(C)[C@@]1(OC(C)=O)C(C)=O`, the Potency result in [1], in [2], in [3], in test [17], in test [6] and in test [7] was “inactive” in each case. Moreover, the Potency entry in test [8], in test [10], in test [11], in test [18], in [12] and in test [14] was “inactive” in each case. Further, the Potency result in [15] and in test [19] was “inactive” in each case. Moreover, in [5], the molecule was classed as inactive. Moreover, the Potency is 19.7 µM (active) and inactive in test [9]; 39.4 nM (active) and 59.6 nM (active) in test [13].
Turning to `CCc1cccc2c3c([nH]c12)C(CC)(CC(=O)O)OCC3` (centres undefined), the Potency entry in test [1], in test [2], in [3], in test [4], in test [17] and in test [6] was “inactive” each time. In addition, the Potency result in [7], in [8], in test [9], in test [10], in test [11] and in test [18] was “inactive” in each case. Moreover, the Potency entry in test [12], in test [13], in test [14], in test [15] and in test [16] was “inactive” each time. Also, the molecule was classed as inactive in test [5].
